Holding throughout (test): NCI-60 one-dose screen, 48 h (100 = growth as untreated, 0 = no growth, -100 = all killed)
What all share (details): 10 µM unless noted

In assay [1] the test system is SK-MEL-2 melanoma.
In assay [2] the test system is EKVX NSCLC.
The subject of assay [3] is SN12C renal.
For assay [4], the system named is UO-31 renal.
Assay [5] relates to TK-10 renal.
The subject of assay [6] is ACHN renal.
The subject of assay [7] is CAKI-1 renal.
Assay [8] has as its system CCRF-CEM leukemia.
Assay [9] concerns MOLT-4 leukemia.
Assay [10] has as its system SR leukemia.
The test system of assay [11] is RPMI-8226 leukemia.
Assay [12] has as its system OVCAR-8 ovarian.
Assay [13] concerns OVCAR-5 ovarian.
The subject of assay [14] is OVCAR-4 ovarian.
The test system of assay [15] is SK-OV-3 ovarian.
The test system of assay [16] is OVCAR-3 ovarian.
Assay [17] relates to HS 578T breast.
The test system of assay [18] is NCI/ADR-RES ovarian.
In assay [19] the test system is A498 renal.
In assay [20] the test system is IGROV1 ovarian.

Molecules are shown by their SMILES. This is part of a sample that, as a whole, favours compounds with a hit. Of some 83,000 tested, about 20% had one in any assay.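 Assay: single dose, 48 h. Readout: percent growth (0 = no net growth; negative = cell death). Active: <10.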 Unmarked numbers belong to inactive results. Calls of active or inactive are those of the source.

Experimental findings from PubChem BioAssay (NCI) are described below.

For the molecule `CC(C)CSc1nc(N)nc2c1ncn2C1OC(CO)C(O)C1O` (stereo not drawn), the growth was 111% in assay [1]; 93.2% in assay [2]; 94% in [3]; 95.2% in assay [4]; 107% in [5]; 94.6% in assay [6]. In addition, the growth was 82.8% in assay [7]; 102% in [8]; 110% in assay [9]; 111% in assay [10]; 103% in [11]; 110% in assay [12]. Also, the growth was 93% in assay [13]; 109% in [14]; 103% in [15]; 116% in assay [16]; 103% in [17]; 103% in assay [18].

Regarding `CCOC(=O)c1c(C(=O)OCC)c2cc(-c3ccn4c(C(=O)c5ccccc5)c(C(=O)OCC)c(C(=O)OCC)c4c3)ccn2c1C(=O)c1ccccc1`, the growth is 89.8% in [1]; 90.4% in assay [2]; 93.6% in assay [3]; 66.6% in assay [4]; 112% in assay [5]; 96.3% in assay [6]. In addition, the growth in assay [19] is 86.8%; in [8], 72.9%; in assay [9], 68.1%; in assay [10], 90.4%; in assay [11] it was 50.6%; in [12] it was 71.8%. Besides, the growth in [13] is 130%; in assay [14] it was 89.2%; in assay [15] it was 109%; in [20] it was 82.3%; in [16] it was 95%; in assay [17], 80.7%. The growth in [18] was 89.5%.

As for `CC1=C[C@H]2c3c(c(O)c(O)c4oc5c(C)cccc5c(=O)c34)[C@H](c3cc(O)c(O)c4oc5c(C)cccc5c(=O)c34)[C@H]2C(C)(C)C1`, the growth in assay [1] was 20.9%; in assay [2] it was 23.5%; in assay [3], 10.6%; in assay [4], -27.2% (active); in [5], 31.2%; in assay [6], 12.2%. Moreover, the growth in assay [7] is 12.5%; in assay [8] it was 10.8%; in assay [10], 3.62% (active); in assay [11], 23.4%; in assay [12] it was 18.1%; in assay [13] it was 30.4%. For the same molecule, the growth in assay [14] was 11.3%; in assay [15], 19.1%; in assay [20], 1.21% (active); in [16], 13.8%; in assay [17] it was -6.09% (active); in [18], 4.23% (active).

As for `COc1cc(-c2nn(-c3ccc(C(=O)O)cc3)cc2C(=O)O)ccc1O`, the growth was 88.1% in assay [1]; 76.4% in [2]; 81.4% in assay [3]; 56.1% in assay [4]; 122% in assay [5]; 44.8% in assay [6]. In addition, the growth in assay [19] was 97.9%; in [8] it was 67.9%; in assay [9], 90%; in assay [10], 32.9%; in [11] it was 88.2%; in assay [12] it was 73.2%. The growth in assay [13] was 110%; in assay [14], 83.8%; in assay [15] it was 74.3%; in assay [20], 81%; in assay [16] it was 42.8%; in [17], 76.5%. In [18], the growth is 29.7%.

With `Cc1ncc(C(=O)Nc2ccc(CN3CCN(C)CC3)c(C(F)(F)F)c2)cc1C#Cc1cnc2cccnn12`, the growth is -55.4% (active) in assay [1]; -3.95% (active) in assay [2]; 0.116% (active) in assay [3]; 1.45% (active) in assay [4]; -3.71% (active) in assay [5]; -1.57% (active) in assay [6]. In addition, the growth was -16.7% (active) in [7]; 5.77% (active) in assay [8]; -0.188% (active) in assay [9]; -14.9% (active) in assay [10]; 2.24% (active) in assay [11]; 6.1% (active) in [12]. The growth in assay [13] is 13.8%; in assay [14], -17% (active); in assay [15], 22.9%; in assay [20], 5.84% (active); in assay [16], -0.593% (active); in assay [18], 8.62% (active).

Turning to `C#Cc1cccc(NC(=O)c2ccccc2NC(=O)C=C)c1`, the growth was 104% [8.25 µM] in [1]; 109% [8.25 µM] in [2]; 94% [8.25 µM] in assay [3]; 85.6% [8.25 µM] in [4]; 81.1% [8.25 µM] in [5]; 105% [8.25 µM] in assay [6]. Further, the growth in assay [19] was 96.8% [8.25 µM]; in assay [8] it was 106% [8.25 µM]; in assay [9], 102% [8.25 µM]; in assay [10], 101% [8.25 µM]; in [11], 66.9% [8.25 µM]; in [12], 91.4% [8.25 µM]. Further, the growth in [13] is 113% [8.25 µM]; in assay [14], 100% [8.25 µM]; in [15] it was 99.2% [8.25 µM]; in assay [20] it was 101% [8.25 µM]; in [16], 104% [8.25 µM]; in [17], 89.9% [8.25 µM]. For the same molecule, the growth in [18] is 103% [8.25 µM].

As for `COc1ccc(C2C(C#N)=C(N)Oc3n[nH]c(-c4cccs4)c32)cc1I` (stereo not drawn), the growth is 101% in assay [1]; 96% in assay [2]; 96.5% in assay [3]; 81.8% in assay [4]; 99.7% in [5]; 98.5% in assay [6]. Moreover, the growth is 77.4% in assay [19]; 76.3% in assay [8]; 74.9% in assay [9]; 53.2% in [10]; 78.8% in assay [11]; 95% in assay [12]. Further, the growth in assay [13] was 107%; in [14] it was 108%; in assay [15] it was 92.1%; in assay [20], 91.2%; in assay [16] it was 91.7%; in [17], 87.5%. Further, the growth in assay [18] was 96.2%.

For `CC[C@H]1OC(=O)[C@H](C)[C@@H](O[C@H]2C[C@@](C)(OC)[C@@H](O)[C@H](C)O2)[C@H](C)[C@@H](O[C@@H]2O[C@H](C)C[C@H](N(C)C)[C@H]2O)[C@](C)(O)C[C@H](C)CN(C)[C@H](C)[C@@H](O)[C@]1(C)O`, the growth in assay [1] is 117%; in assay [2] it was 86.5%; in assay [3], 93.9%; in assay [4] it was 78.9%; in assay [5], 103%; in assay [6], 96.5%. For the same molecule, the growth is 96.6% in assay [7]; 120% in assay [8]; 103% in [9]; 107% in [11]; 115% in [12]; 100% in assay [13]. For the same molecule, the growth was 108% in assay [14]; 97.4% in assay [15]; 98.3% in assay [20]; 96% in assay [16]; -29.8% (active) in assay [17]; 95.2% in assay [18].
